The list is not random: actives were taken first. Their share in the collection is about 2.6%.
PKA-R1A activ: activates the PKA-R1A holoenzyme complex | P00514+P68181 | hit rate 0.083% among 340,000 | PKA-R1A dissociation, Cy5-IP20 fluorescence polarization; scaled: DMSO 0%, 113 µM cGMP 100% | activation, % at 11.4 µM;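 active means percent activation above the mean of all tested compounds plus 3 SD, cut at about 19% in these data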;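 further: higher means more PKAc released from R1A so a rise in polarization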
PAFAH2 FP inh: PAFAH2 (human) inhibition. Q99487. recombinant PAFAH2, FP-rhodamine activity probe, fluorescence polarization. inhibition, % at 3.39 µM. hit rate 0.99% among 340,000. AID 492956;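 active means inhibition above the mean over all tested compounds plus 3 SD, cut at about 30% in these data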;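 further: inhibitors block probe labeling of enzyme so polarization drops; 0% = enzyme with DMSO and 100% = wells lacking PAFAH2 protein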
PAFAH1B3 FP inh: PAFAH1B3 (human) inhibition; recombinant PAFAH1B3, FP-rhodamine probe, fluorescence polarization; hit rate 0.28% among 340,000; inhibition, % at 3.39 µM; Q15102; AID 492972;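 active means inhibition above the screen-wide average of all tested compounds plus 3 SD, cut at about 25% in these data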;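 further: 0% = enzyme with DMSO only and 100% = wells lacking PAFAH1B3 protein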
Target sequence (Q15102 whole entry, looked up): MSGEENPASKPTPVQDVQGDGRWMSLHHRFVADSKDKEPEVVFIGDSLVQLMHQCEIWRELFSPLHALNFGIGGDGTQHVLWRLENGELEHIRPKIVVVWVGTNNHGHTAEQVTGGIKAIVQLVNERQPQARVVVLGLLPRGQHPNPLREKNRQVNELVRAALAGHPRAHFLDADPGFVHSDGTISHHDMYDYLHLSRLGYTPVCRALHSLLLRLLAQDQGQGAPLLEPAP
pPAFAH inh: pPAFAH (human) enzyme inhibition. Q13093. hit rate 1.5% among 330,000. recombinant pPAFAH, FP-rhodamine probe fluorescence polarization. inhibition, % at 3.39 µM;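 active means inhibition above the mean inhibition across the screen plus 3 SD, cut at about 25% in these data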;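 further: inhibitors block binding of the rhodamine activity-based probe so polarization drops; 0% = enzyme with DMSO and 100% = wells lacking pPAFAH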
PAFAH1B2 FP inh: inhibitors of human PAFAH1B2; recombinant PAFAH1B2, FP-rhodamine activity probe, fluorescence polarization; inhibition, % at 3.39 µM; hit rate 1.2% among 340,000;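 active means inhibition above the mean of all tested compounds plus 3 SD, cut at about 24% in these data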;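 further: 0% = enzyme with DMSO and 100% = wells lacking PAFAH1B2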
Target sequence (P68402 whole entry, looked up): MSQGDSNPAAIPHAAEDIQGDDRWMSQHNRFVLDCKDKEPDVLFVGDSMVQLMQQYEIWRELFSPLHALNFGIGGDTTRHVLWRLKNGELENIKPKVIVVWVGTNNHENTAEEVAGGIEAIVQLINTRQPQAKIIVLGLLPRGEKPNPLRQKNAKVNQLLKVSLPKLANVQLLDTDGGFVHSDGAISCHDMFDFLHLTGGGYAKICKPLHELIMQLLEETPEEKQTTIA
PKA-R2B activ: activates the human PKA-R2B holoenzyme complex; AID 504700; activation, % at 11.4 µM; hit rate 0.079% among 340,000; P22694+P31323; PKA-R2B holoenzyme dissociation, Cy5-IP20 fluorescence polarization; R2B truncated from residue 108, S112A mutant; 0% DMSO only, 100% 113 µM cGMP;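 active means activation above a cutoff set at the mean over all compounds plus 3 SD, cut at about 18% in these data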;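 further: higher means more holoenzyme dissociation and a rise in polarization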
Active calls of the source: *; . = not tested or not shown.

SMILES	PKA-R1A activ	PAFAH2 FP inh	PAFAH1B3 FP inh	pPAFAH inh	PAFAH1B2 FP inh	PKA-R2B activ
N=c1c(S(=O)(=O)c2ccc(Br)cc2)cc2c(=O)n3ccccc3nc2n1Cc1ccco1	-8	6	6	27*	4	4
O=C(COC(=O)C12CC3CC(CC(Br)(C3)C1)C2)NNC(=O)c1ccccc1	2	3	5	4	52*	2
COc1ccc(C(=O)NNC(=S)NC(=O)c2cccc([N+](=O)[O-])c2)cc1	0	6	-3	3	7	5
O=[N+]([O-])c1ccc(N/N=C\c2cccn2-c2ccccc2)nc1	1	-2	0	29*	6	1
CCOC(=O)c1ccc(NC(=O)C2CCN(C(=O)c3ccc(OC)c(OC)c3)CC2)cc1	-7	-1	-3	29*	3	4
CCc1nc2ccc(C(=O)N(CC)CC(=O)Nc3c(F)cccc3F)cc2nc1CC	10	0	-8	10	-5	8
COc1ccc(CCNC(=O)Cn2nnc(C(=O)Nc3cc(C)ccc3C)c2N)cc1OC	-9	-2	2	6	2	-1
CCc1ccc(NC(=O)C2=CC(c3cccs3)=NS(=O)(=O)N2C)cc1	7	1	-1	4	2	-3
O=C(NCc1cccc(C(F)(F)F)c1)N1CCN(C(=O)c2ccccc2)CC1	4	4	7	1	4	11
COc1ccc(Nc2nc(N)nc(CSC(=S)N3CCOCC3)n2)cc1	3	-2	-5	4	-1	4
O=C(OCC(=O)N1CCCC1=O)c1nc(Cl)c(Cl)c(Cl)c1Cl	-17	8	6	-1	16	-5
COc1ccc(CC(=O)OC(C)C(=O)Nc2c(C)n(C)n(-c3ccccc3)c2=O)cc1OC (stereo not drawn)	2	5	1	4	3	0
CN(Cc1ccccc1)C(=O)CN1CCN(S(=O)(=O)c2ccc(Cl)c(Cl)c2)CC1	-9	0	6	1	30*	-3
Cc1ccc2[nH]c(C)c(/C=N/Nc3nc4ccccc4s3)c2c1	-2	-8	16	19	6	-5
N#Cc1c(-c2ccccc2)nc(SCc2ccc(Cl)cc2)[nH]c1=O	8	-10	-1	8	35*	2
CCC1COC(c2cccn2Cc2ccc(Cl)cc2)=N1 (stereo not drawn)	-13	4	1	28*	2	1
Oc1ccccc1CNc1cccc2cccnc12	-4	2	14	34*	1	-13
Cc1noc(C)c1COc1ccccc1C(=O)NNC(=O)C(C)Oc1ccccc1F (stereo not drawn)	6	7	-2	2	0	-9
O=C(c1cccc(S(=O)(=O)NCc2ccccc2)c1)N1CCN(Cc2ccccc2)CC1	-3	3	4	27*	68*	0
CCN(CC)S(=O)(=O)c1ccc(C(=O)NCC(=O)NCc2ccc3c(c2)OCO3)cc1	-9	.	.	.	.	-3
Nc1nn2c(-c3ccccc3)cc(=O)[nH]c2c1N=Nc1ccc(O)cc1	4	29	16	27*	14	7
Cc1ccc(C)n1NC(=O)c1ccccc1O	-6	9	2	32*	-1	-7
CC(C)c1ccc(/C=N/n2c(-c3ccccc3)n[nH]c2=S)cc1	-6	10	12	25*	4	3
CC[C@@]1(C(=O)OC)N[C@H](CN(C)C(=O)Nc2ccc(F)cc2)[C@@H]2C(=O)N(C)C(=O)[C@@H]21	7	5	10	-2	5	0
Cc1ccc(C2CC(=O)Oc3cc(O)ccc32)cc1 (stereo not drawn)	6	26	34*	17	24*	-4
SMILES	PKA-R1A activ	PAFAH2 FP inh	PAFAH1B3 FP inh	pPAFAH inh	PAFAH1B2 FP inh	PKA-R2B activ
Cc1ccc(C)n1-c1cccc(C(=O)O)c1	.	.	.	63*	.	.
CCOC(=O)C(NC(=O)c1ccccc1)=C(C)C	11	5	5	3	2	-6
O=C(COC(=O)c1cccc(Cl)c1Cl)NCc1cccs1	1	33*	8	33*	3	-4
CCN(C(=O)CSc1nnc(-c2ccc3c(c2)OCO3)o1)C1CCS(=O)(=O)C1 (stereo not drawn)	-12	-1	7	3	32*	0
CS(=O)(=O)c1ccc(Cl)c(NC(=O)COC(=O)c2cccc(C#N)c2)c1	-8	1	8	0	7	-6
Cc1ccc(S(=O)(=O)N(C)C)cc1NC(=O)COC(=O)c1sc2cc(Cl)ccc2c1Cl	-16	-19	-12	32*	-5	-6
O=C1C(NS(=O)(=O)c2ccc(Br)cc2)=C(N2CCCCC2)C(=O)c2ccccc21	-5	6	12	11	8	-4
O=C(COC(=O)c1ccccc1NC(=O)c1ccco1)NC1CC1	14	0	3	4	-4	-5
CCc1sc(C(=O)Nc2ccc3c(c2)OCCO3)cc1Br	-6	-7	4	10	7	0
COc1ccccc1OCCNc1ccc(S(=O)(=O)N2CCCC2)cn1	-11	2	-1	.	6	0
CCCCN1C(=O)C(C#N)CC2=C1CC(C)(C)CC2=O (stereo not drawn)	-6	-1	3	.	6	4
Cc1c(CC(=O)O)c(=O)oc2c(C)c3occ(-c4ccc(Br)cc4)c3cc12	-2	12	1	12	29*	-12
Cc1ccccc1-n1c(-c2ccncc2)n[nH]c1=S	-8	-6	-1	-3	0	-9
COc1cc(C(C)=O)ccc1OCC(=O)NCC(c1ccc(F)cc1)N1CCOCC1 (stereo not drawn)	2	8	2	28*	1	-10
CC1(C)C(=O)C=CC(=O)C(C)(C)C(=O)C=CC(=O)C(C)(C)C2=CC=C(O2)C(C)(C)C(=O)C=CC1=O	-2	4	8	.	6	-5
N#C/C(=C/c1ccc(O)c(O)c1)C(=O)NCc1ccc(Cl)cc1	-9	35*	12	30*	53*	10
CCN(CC)S(=O)(=O)c1ccc2c(c1)nc(SC(C)C(N)=O)n2-c1ccc(OC)cc1 (stereo not drawn)	0	5	2	26*	-2	-4
COC(=O)c1ccc(S(=O)(=O)NCc2ccc(OC)cc2)n1C	3	4	7	0	29*	4
O=C(Oc1cc2oc(=O)cc(-c3ccccc3)c2cc1Cl)C1CCCCC1	-3	-1	5	4	47*	-2
CCOc1cc(-c2nn3cnnc3s2)cc(OCC)c1OCC	2	-9	1	28*	-4	1
C=CCNC(=O)c1c(CSc2ccc(F)cc2)noc1C(=O)NCCC	-13	-1	1	8	6	-6
COC(=O)c1ccc(C)c(NC(=O)CSc2sc3c(O)cc(=O)[nH]c3c2C#N)c1	9	12	13	20	12	11
Cc1ccc(CN2CC(C(=O)Nc3cccc(C)n3)CC2=O)cc1 (stereo not drawn)	1	3	1	1	5	9
